Reference: PubChem BioAssay (NCATS)
Inconclusive results are not listed. Activity calls are given as the source filed them. Calls follow the shape of the dose curve; as a rule, active = well fitted curve in the direction sought with a large enough effect; inconclusive = small, poorly fitted or top-dose-only effect, or another doubt; inactive = no such curve, though single readings can be large; an effect the other way counts as inactive or inconclusive.

Key:
[1] = Inflammasome Signaling qHTS Counterscreen: IL-1-beta AlphaLISA counterscreen against the NCATS CANVASS Library (AID 1347381)
Procedure, shortened: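 Cell-free interference check: compounds added to medium spiked with 4 pg purified IL-1β. Anti-IL-1β acceptor beads (6 ug/mL) with 0.6 nM biotinylated antibody added for 1 h at RT, then streptavidin donor beads (24 ug/mL) for 30 min in the dark. AlphaLISA read at 680/615 nm.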

[2] = Cytotoxicity qHTS for assessment of Hepg2 cells membrane integrity screened against the NCATS CANVASS Library (AID 1347387)
From the text: Natural products and their derivatives continue to be wellsprings of nascent therapeutic potential. However, many laboratories have limited resources for biological evaluation, leaving their previously isolated or synthesized compounds largely or completely untested. To address this issue, the Canvass library of natural products was assembled (https://tripod.nih.gov/canvass), in collaboration with academic and industry researchers, for quantitative high-throughput screening (qHTS) across a diverse set of cell-based and biochemical assays. The pure (>85% purity by liquid chromatography/mass spectrometry [LC/MS]) Canvass library of 346 natural products were submitted by 45 academic laboratories and companies around the world. […] The library was formatted into 1536-well plates and evaluated in 50 qHTS (in an 11-pnt concentration series) bioassays with broad scope of disease-relevant mechanisms. The resulting data set from 50 different assays was then systematically analyzed to identify overall trends and specific natural products with interesting biological activities. […] The amount of fluorescence is proportional to the number of lysed cells. […]
Membrane Integrity-screen protocol: 1. […] The fluorescence signal was measured using the EnVision plate reader (PerkinElmer) using a 560 nm excitation and 590 nm emission filters.

[3] = qHTS for Activators of p53 Stress Response Pathway screened against the NCATS CANVASS Library (AID 1347388)
From the text: Natural products and their derivatives continue to be wellsprings of nascent therapeutic potential. However, many laboratories have limited resources for biological evaluation, leaving their previously isolated or synthesized compounds largely or completely untested. To address this issue, the Canvass library of natural products was assembled (https://tripod.nih.gov/canvass), in collaboration with academic and industry researchers, for quantitative high-throughput screening (qHTS) across a diverse set of cell-based and biochemical assays. […] The library was formatted into 1536-well plates and evaluated in 50 qHTS (in an 11-pnt concentration series) bioassays with broad scope of disease-relevant mechanisms. The resulting data set from 50 different assays was then systematically analyzed to identify overall trends and specific natural products with interesting biological activities. […] The activation of the report gene under culture conditions can be detected by fluorescence intensity. […]
p53-screen protocol: 1. […] The fluorescence readout was obtained using the EnVision microplate reader (PerkinElmer) equipped with a 405 nm excitation and 460 nm and 530 nm emission filters. The ratio of 460 nm / 530 nm readout was calculated and used for data analysis. […]

[4] = qHTS assay for small molecule disruptors of mitochondrial membrane potential screened against the NCATS CANVASS Library (AID 1347389)
Procedure, shortened: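 HepG2, 2,000 cells/well, attached overnight; compound 1 hr, 37C, 5% CO2; Mito-MPS dye 30 min, 37C; fluorescence 535 nm (monomer) and 590 nm (aggregate); decreased 590/535 ratio = depolarization.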

[5] = qHTS for activators of Nrf2/ARE signaling pathway screened against the NCATS CANVASS Library (AID 1347391)
Procedure, shortened: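 Plate ARE-bla HepG2 cells at 2000/well and let them settle 5 h. Pin-transfer compounds in DMSO, incubate 16 h at 37C. Load CCF4 for 2 h at room temperature and read blue/green fluorescence.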

[6] = qHTS for activators of dead-cell proteases activity screened against the NCATS CANVASS Library (AID 1347392)
Procedure, shortened: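 HepG2 cells (2000/well) attached 18 h at 37C, then exposed 5 h to compounds (11-point qHTS). Dead-cell protease activity read as luminescence from cell-impermeant AAF-aminoluciferin substrate after 15 min at room temperature.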

[7] = qHTS for inhibitors of ER calcium dysfunction: SERCaMP assay screened against the NCATS CANVASS Library (AID 1347393)
Procedure, shortened: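 qHTS in SH-SY5Y reporter cells: 16 h compound pretreatment, 4 h thapsigargin, then secreted Gaussia luciferase measured by luminescence.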

[8] = Vero-766 cells viability qHTS against the NCATS CANVASS Library: Counterscreen for Zika virus inhibition assay (AID 1347394)
Procedure, shortened: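 Counterscreen for toxicity: Vero 766 cells exposed 72 h to an 11-point compound series, viability by CellTiter-Glo.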

[9] = qHTS for inhibitors of Wild type Zika virus screened against the NCATS CANVASS Library (AID 1347396)
From the text: Natural products and their derivatives continue to be wellsprings of nascent therapeutic potential. However, many laboratories have limited resources for biological evaluation, leaving their previously isolated or synthesized compounds largely or completely untested. To address this issue, the Canvass library of natural products was assembled (https://tripod.nih.gov/canvass), in collaboration with academic and industry researchers, for quantitative high-throughput screening (qHTS) across a diverse set of cell-based and biochemical assays. […] The library was formatted into 1536-well plates and evaluated in 50 qHTS (in an 11-pnt concentration series) bioassays with broad scope of disease-relevant mechanisms. The resulting data set from 50 different assays was then systematically analyzed to identify overall trends and specific natural products with interesting biological activities. […]
Zika virus infection assay protocol: 1. […] In a biosafety cabinet, the desired MOI Zika virus was calculated and 2 uL of 2.5x Zika virus was dispensed into columns 1, 2 and 5 - 48 using the Multidrop Combi dispenser. […] Luminescence signal was obtained via the ViewLux plate reader (Perkin Elmer) using the clear emission filter and 1x binning, 2 seconds exposure settings.

[10] = Viability qHTS for inhibitors of the SERCaMP assay screened against the NCATS CANVASS Library (AID 1347400)
Procedure, shortened: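 SH-SY5Y SERCaMP MJH297 cells, 1000/well; 4 h settle, 37C/5% CO2; pin-transferred cpds; 48 h; CellTiter-Glo lum. Pos ctrl bortezomib 0.0001 - 4.6 uM.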

Measured: outcome

NCC(O)c1ccc(O)cc1 (stereo not given)
inactive: [1] | [2] | [3] | [4] | [5] | [6] | [7] | [8] | [9] | [10]
